Assay outcomes deposited in PubChem by National Center for Advancing Translational Sciences (NCATS).
KCNH2 WT inh – blocks the wildtype human KCNH2 potassium channel; U2OS, BacMam KCNH2, thallium flux FluxOr; hits give low values; activity change, % at 1.84 µM; Q12809; actives 0.37% (n = 340,000);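 active = maximum activity change below -70%; inconclusive = maximum activity change between -70% and -50%; inactive = maximum activity change above -50%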
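U2OS cells were transduced with wild-type KCNH2 virus (2.03 x 10^8 / mL) for 4 h at room temperature, then cultured overnight at 37 C. Thallium flux was read with FluxOr dye. Rate constants were normalized to DMSO controls.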
KDM4E inh – blocks human JMJD2E demethylase activity. B2RXH2. JMJD2E catalytic domain, FDH-coupled NADH fluorescence (FDH is formaldehyde dehydrogenase). Potency, µM (highest dose often 57.1 µM), usual class: inhibitors. actives 1.6% (n = 230,000). AID 2147; active = well fitted inhibition curve with a large enough effect, not every such curve was filed as active; inconclusive = small, poorly fitted or top-dose-only effect, or another doubt; inactive = no such curve, though single readings can be large or run the other way; note: nearly all actives have a fitted effect of over 50% in size
Target sequence (B2RXH2 1-337 limits assumed): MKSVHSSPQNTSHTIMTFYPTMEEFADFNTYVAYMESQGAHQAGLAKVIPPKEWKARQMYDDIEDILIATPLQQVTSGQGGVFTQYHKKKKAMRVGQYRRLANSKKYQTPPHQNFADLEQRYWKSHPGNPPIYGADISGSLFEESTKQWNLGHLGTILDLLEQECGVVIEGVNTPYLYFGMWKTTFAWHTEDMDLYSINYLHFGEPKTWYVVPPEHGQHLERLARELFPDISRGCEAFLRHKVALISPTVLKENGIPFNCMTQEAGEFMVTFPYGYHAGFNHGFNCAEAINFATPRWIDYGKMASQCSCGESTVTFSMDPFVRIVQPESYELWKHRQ
Six1-Eya2 inh – Six1/Eya2 interaction inhibition; Q15475+O00167; AlphaScreen GST-Six1/His-Eya2 binding, biochemical; hits give low values; activity change, % (no concentration beside the values); actives 0.56% (n = 360,000)
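GST-Six1 + His-Eya2 (5X stock: 250/500 nM); Tris pH 8.0, 300 mM NaCl, 0.05% BSA, 0.02% Tween 20; GSH donor/Ni acceptor beads; 1 h 37 °C dark; AlphaScreen readout.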
CtBP-E1A blk – CtBP/E1A binding inhibition; AlphaScreen GST-E1A/His-CtBP binding, 1536-well; hits give low values; activity change, % (concentration not given with the values); actives 0.49% (n = 340,000); AID 651724
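Homogeneous bead-based format: GST-tagged E1A captured on glutathione donor beads, His-tagged CtBP on nickel acceptor beads; compounds precede bead addition by 2 h at 37 °C.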
KCNH2 3.1 block – blocks the human KCNH2 3.1 channel isoform; U2OS KCNH2 3.1, thallium flux FluxOr; hits give low values; activity change, % (tested at about 1.8 µM); actives 0.95% (n = 340,000); AID 720553;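 active = maximum activity change below -70%; inconclusive = maximum activity change from -70% to -50%; inactive = maximum activity change above -50%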;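 note: thallium influx rate constant from kinetic fluorescence after stimulation buffer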
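Normalized rate constant (relative to positive and negative DMSO controls) derived from a 2 min kinetic fluorescence read after stimulation; U2OS cells expressing the 3.1 isoform via virus at 1.77 x 10^8 /mL.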
Each line names hits and unclear results; the compound was inactive in the other large screens. In the library only some 2% were active in any assay of this set; here they are far more common. Cut-off read from the data, not from the text of the source, unless noted: active = activity change below about -65%; inconclusive = mostly about -30% to -63%; inactive = weaker than that.

CCC/C=N/NC(=O)CNC(=O)c1ccccc1Cl	none
O=C(/C=C/c1ccccc1Cl)c1ccccc(=O)c1O	KDM4E inh 14µM
CC(C)(C)OC(=O)N1CCC(NC(=O)c2nc[nH]c2C(=O)N2CCc3ccccc3C2)CC1	none (no result: KDM4E inh)
COc1cc(CN2CCC(n3nccc3NC(=O)CCCc3ccccc3)CC2)ccc1F	KCNH2 3.1 block -96 (no result: KDM4E inh, CtBP-E1A blk)
C(=N\Nc1nc(-c2ccccc2)cs1)/c1cccnc1	none
C#CCOCCOCCOCCNc1nc(N2CCN(C(=O)[C@H](CCCCN)n3cc(CC(C)O)nn3)CC2)nc(N2CCN(C(=O)[C@H](CCCCN)n3cc(CC(C)O)nn3)CC2)n1 (stereo not given in full)	KCNH2 3.1 block -76.4 (no result: KDM4E inh)
Oc1ccc(/C=N/Nc2cc(N3CCCC3)nc(N3CCCC3)n2)cc1O	KDM4E inh 14µM
Cc1cccc(CN2CCC(CNC(=O)Nc3ccccc3F)CC2)c1	none (no result: KDM4E inh, CtBP-E1A blk)
Cc1snc(SCC(=O)c2ccc(F)cc2)c1C#N	none (no result: CtBP-E1A blk)
CCN(CC)CCSc1nc2ccccc2n1Cc1ccccc1	KCNH2 WT inh inconclusive, KCNH2 3.1 block -75 (no result: KDM4E inh)
NC(=NCc1ccc2c(c1)OCO2)NC(=O)c1ccccc1	KDM4E inh 4.5µM
CC(C)C[C@H](NC(=O)c1nc[nH]c1C(=O)N1CCN(c2ccccc2)CC1)C(=O)OCc1ccccc1	CtBP-E1A blk inconclusive, KCNH2 3.1 block -78.0
CCC(c1nnc(SCC(=O)Nc2cc(C)on2)o1)N(C)C (stereo not given)	Six1-Eya2 inh inconclusive, CtBP-E1A blk -91 (no result: KDM4E inh)
CC1CCN(C(=O)COC(=O)/C=C/c2ccc(Br)o2)CC1	none (no result: KDM4E inh)
CNC[C@H](O)c1ccc(O)c(O)c1	KDM4E inh 15.8µM
Cc1ccc2cc(C3C(C#N)=C(N)Oc4c3ccc3cccnc43)c(=O)[nH]c2c1 (stereo not given)	KDM4E inh inconclusive, Six1-Eya2 inh -72, CtBP-E1A blk -94
Cc1ccc(S(=O)(=O)NC(C(=O)Oc2ccc3c(C(F)(F)F)cc(=O)oc3c2)c2ccccc2)cc1 (stereo not given)	KDM4E inh 32µM
Oc1ccc(/C=N/N=C(c2ccccc2)c2ccccc2)c(O)c1O	KDM4E inh 14µM
COc1ccc(Oc2nnc(-c3ccc(C)cc3)c3ccccc23)cc1	none
COc1ccc(CCNS(=O)(=O)CCNC(=O)c2ccc(OC)cc2)cc1	none (no result: KDM4E inh)
O=C(Cc1ccc(Br)cc1)NCc1ccccc1	KCNH2 WT inh -299.9 (no result: KDM4E inh)
Cc1csc(NC(=O)C2CCCO2)n1 (stereo not given)	none
Clc1ccc(-c2ccc(/C=N/Nc3cc(N4CCOCC4)nc(N4CCOCC4)n3)o2)cc1	KCNH2 WT inh inconclusive, KDM4E inh inconclusive, KCNH2 3.1 block -95
CCN1C(Nc2ccccc2)=NC[C@@H]1Cc1ccccc1	KCNH2 3.1 block -109 (no result: KDM4E inh)
CC1(C)OC1COc1c2ccoc2cc2oc(=O)ccc12 (stereo not given)	KDM4E inh 31.6µM
O=C(c1cccnc1)N1CCN(c2ccc([N+](=O)[O-])cc2Cl)CC1	KCNH2 3.1 block -120.0
CC1(CC(=O)N/N=C/c2cc(Br)c(O)cc2O)OCCO1	KDM4E inh 25µM, Six1-Eya2 inh inconclusive, CtBP-E1A blk inconclusive
COc1ccc(-c2cc(C)nc3c(-c4ccccc4)cnn23)cc1	none
COc1ccc(-c2cn(-c3ccccc3)c(=S)[nH]2)cc1OC	none (no result: KDM4E inh)
CCN(CC)CCCCN1c2ccccc2Sc2ccccc21	KCNH2 3.1 block -73 (no result: KDM4E inh)
CCN(CCNC(=O)C1CCN(Cc2nc(-c3cccc(Cl)c3)oc2C)CC1)c1ccccc1	KDM4E inh inconclusive, Six1-Eya2 inh inconclusive
CCCCCCCn1c2c(c(=N)c3c1CCC3)CCCC2	KDM4E inh 3.55µM
COc1cccc(C(=O)N2CCC[C@H]2C(=O)N2CCC[C@H]2C(=O)N[C@@H](C)c2ccccc2)c1	none (no result: KCNH2 WT inh, KDM4E inh, KCNH2 3.1 block)
O=C(Cc1ccc(F)cc1)NCCc1ccccc1	KCNH2 3.1 block inconclusive
Cc1ccc2c(c1C)NC(C(=O)O)C1CC=CC21 (stereo not given)	KDM4E inh 20µM
COc1ccc(C(CNC(=O)c2cccc(S(=O)(=O)N3CCCc4ccccc43)c2)N(C)C)cc1 (stereo not given)	KCNH2 3.1 block -73.6 (no result: KDM4E inh)
Cc1nc2ccccc2c(=O)n1NC(=O)c1ccccc1Br	none (no result: KDM4E inh)
Cn1ccnc1SCCNC(=O)C1CCC(=O)N(Cc2ccc(Cl)cc2)C1 (stereo not given)	none (no result: KDM4E inh)
CCOc1ccc(C(=O)N2CCN(CCc3ccccc3)CC2)cc1OCC	KCNH2 3.1 block -90 (no result: KDM4E inh)
COc1cccc(-c2cn3nc4c(nc3n2)CCCC4)c1	KDM4E inh 22µM
Cc1cc(C(F)F)nn1CC(=O)NC1CCCC1	none (no result: KDM4E inh)
FC(F)(F)c1cc(Oc2ccc(Cl)cc2)nc(-c2ccccn2)n1	none
Cc1ccccc1NC(=O)CN1CCN(Cc2ccccc2)CC1	none (no result: KDM4E inh)
CCOC(=O)C(=O)NCC(c1cccs1)S(=O)(=O)c1ccc(F)cc1 (stereo not given)	KCNH2 3.1 block -138 (no result: KDM4E inh)
Nc1ccc(Nc2ccccc2N)cc1	KDM4E inh inconclusive
COc1ccc(NC(=O)c2cccc(S(=O)(=O)N3CCc4ccccc43)c2)c(OC)c1	KCNH2 WT inh -88.9 (no result: KDM4E inh)
c1cncc(CSc2nnc3ccc(-c4ccncc4)nn23)c1	KCNH2 WT inh -79
COc1ccc(CNC(=O)CN2C(=O)NC3(CCCc4sccc43)C2=O)cc1OC (stereo not given)	none (no result: KDM4E inh)
Cc1ccc(C(CC(=O)N2CCNCC2)c2ccccc2)c(O)c1C (stereo not given)	KCNH2 3.1 block -107 (no result: KDM4E inh, CtBP-E1A blk)
Cc1ccc(N=Cc2cc(Cc3ccccc3Cl)cc([N+](=O)[O-])c2O)c(O)c1	KDM4E inh 17.8µM
Cc1ccc(Nc2nc(N)nc(CSc3nc4ccccc4s3)n2)cc1	KCNH2 3.1 block -72.0
O=C(NC(=S)NNC(=O)c1ccccc1O)c1cccs1	Six1-Eya2 inh -82, CtBP-E1A blk -95 (no result: KDM4E inh)
Cc1n[nH]c(C)c1Sc1ccccc1[N+](=O)[O-]	none
O=C(OCC1OC(n2cnc3c(N(C(=O)c4ccccc4)C(=O)c4ccccc4)ncnc32)C(O)C1F)c1ccccc1 (stereo not given)	KCNH2 3.1 block -86
c1ccc2c(c1)CNc1ccccc1C2	none
O=C1CCC(=O)N(O)CCCCCNC(=O)CCC(=O)N(O)CCCCNC(=O)CCC(=O)N(O)CCCCCN1	KDM4E inh 4.5µM
O=C1c2cccc3c([N+](=O)[O-])ccc(c23)C(=O)N1c1ccccn1	none
CS(=O)(=O)c1ccc(Cl)c(NC(=O)CSc2nc3ccccc3c(=O)n2CCCN2CCOCC2)c1	none (no result: KCNH2 WT inh, CtBP-E1A blk)
Cc1cc(/C=C2/NC(=O)NC2=O)c(C)n1-c1ccc(C#N)cc1	KDM4E inh inconclusive (no result: CtBP-E1A blk)
